# Assay outcomes deposited in PubChem BioAssay by National Center for Advancing Translational Sciences (NCATS).
# TDP1 inh = blocks human tyrosyl-DNA phosphodiesterase 1; recombinant TDP1, AlphaScreen DNA substrate cleavage; actives 0.28% (n = 350,000); Potency, µM (doses to about 130 µM), inactives show at the top dose activity change, negative = inhibition, hits mostly inhibitors; Q9NUW8; further: potency means the concentration at half of the fitted maximal effect; nearly all actives have a fitted effect of over 40% in size
# Target sequence (Q9NUW8 whole entry, looked up): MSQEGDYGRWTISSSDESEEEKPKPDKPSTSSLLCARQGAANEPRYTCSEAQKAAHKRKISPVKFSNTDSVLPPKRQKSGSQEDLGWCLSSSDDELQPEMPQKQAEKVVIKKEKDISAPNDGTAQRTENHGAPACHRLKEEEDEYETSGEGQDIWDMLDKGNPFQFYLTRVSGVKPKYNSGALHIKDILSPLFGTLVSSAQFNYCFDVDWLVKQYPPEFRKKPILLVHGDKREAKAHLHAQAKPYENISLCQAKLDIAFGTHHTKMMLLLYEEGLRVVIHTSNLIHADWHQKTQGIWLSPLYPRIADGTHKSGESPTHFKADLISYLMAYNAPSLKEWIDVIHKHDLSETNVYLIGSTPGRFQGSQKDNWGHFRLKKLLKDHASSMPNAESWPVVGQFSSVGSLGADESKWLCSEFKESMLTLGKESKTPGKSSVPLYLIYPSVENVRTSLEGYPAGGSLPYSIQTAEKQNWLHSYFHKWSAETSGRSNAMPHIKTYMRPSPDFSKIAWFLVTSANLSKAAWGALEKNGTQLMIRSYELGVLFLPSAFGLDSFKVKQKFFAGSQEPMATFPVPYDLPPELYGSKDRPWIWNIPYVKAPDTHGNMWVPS
#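 E. coli-derived human Tdp1, 1 nM final. Cpd preinc 15 min RT; substrate 15 nM final, 5 min RT; AS bead mix 10 ug/ml final, 10 min RT. Signal loss = tyrosine-FITC cleavage. No-enzyme wells = max signal.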
# Giardia killer = kills Giardia lamblia. actives 0.15% (n = 340,000). AID 540267. activity change, % at 7.66 µM, hits read low. Giardia lamblia trophozoite viability; in the data active means activity change below about -80%; inconclusive means between about -30% and that limit;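 further: parasites exposed to compound for two days anaerobically before the ATP read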
#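 Viability, read as ATP luminescence: trophozoites at 100 cells/well, compound added, 48 hrs anaerobic at 37 deg C, then 15-30 min room-temperature development before reading.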
# DT40 TDP1 CPT = growth inhibition of DT40 Tdp1-/-;hTDP1 cells with camptothecin (screen for TDP1 inhibitors) | Potency, µM (doses to about 46.2 µM), for the others: top-dose activity change, negative = growth inhibition, hits mostly inhibitors | chicken DT40 Tdp1-/-;hTDP1 cells + 20 nM CPT, ATP luminescence, 48 h | actives 12% (n = 420,000); further: potency means the concentration at half of the fitted maximal effect; nearly all actives have a fitted effect of over 55% in size
#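 Chicken DT40 Tdp1-/- cells stably complemented with human TDP1 were seeded at 400 cells/well in medium containing 20 nM camptothecin, exposed to pin-transferred compounds, and grown at 37 °C for at least 48 hr. Viability was read as ATP luminescence.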
# DT40 TDP1 no CPT = qHTS for Inhibitors of human tyrosyl-DNA phosphodiesterase 1 (TDP1): qHTS in cells in absence of CPT; actives 15% (n = 420,000); Potency, µM (highest dose often 46.2 µM), without a hit: at the highest dose activity change, negative = growth inhibition, actives largely listed as inhibitors; DT40 Tdp1-/- hTDP1 cells, no CPT, ATP luminescence, 48 h; further: potency means the concentration at half of the fitted maximal effect; nearly all actives have a fitted effect of over 55% in size
#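 Stably hTDP1-transfected Tdp1-null chicken DT40 cells were treated with library compounds minus camptothecin and grown for at least 48 hr at 37 °C, after which cellular ATP was quantified by luminescence.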
# IL1B secr inh = blocks inflammasome-driven IL-1 beta release; activity change, % at 57.5 µM; actives 4.7% (n = 360,000); AID 743279; THP-1 LPS/ATP IL-1B secretion, AlphaLISA, 16 h; active compounds read low; in the data active means activity change below about -50%; inconclusive means mostly about -30% to -49%
#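 THP-1 cells pretreated 1 hr with compounds (up to 57.5 uM final), then stimulated with LPS (250 ng/mL final) plus ATP (1.25 mM final); secreted IL-1B measured by AlphaLISA after 16 hr, decreased signal indicating inhibition.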
# ELG1 DNA repair = inhibitors of ELG1-dependent DNA repair in HEK293T cells; HEK293T ELG1-luciferase reporter, luminescence, 16 h; DNA damage induced by 5-fluorouridine; AID 504467; actives 2.3% (n = 330,000); Potency, µM (highest dose often 46.1 µM), without a hit: at the top dose activity change, negative = inhibition, most hits filed as inhibitors; further: potency means the concentration at half of the fitted maximal effect; nearly all actives have a fitted effect of over 55% in size
#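 Quantitative HTS, concentration-response format. 2,000 cells/well co-treated with 5-fluorouridine and compound, 16 hr in 5% CO2 at 37 °C; ONE-Glo luminescence read after 30 min.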
# An asterisk follows results filed as active; i = inactive; ? = inconclusive; · = no result shown; [ ] = another dose, or the depositor's remark. Shown are actives, neighbours in structure and some others; about 19% of the full set was active somewhere. Unless noted, the call rests on the fitted dose curve; in most records, active means well fitted curve in the direction sought with a large enough effect; inconclusive means small, poorly fitted or top-dose-only effect, or another doubt; inactive means no such curve, though single readings can be large; an effect the other way counts as inactive or inconclusive. On the % scale 0 is the no-effect control and ±100 the full control effect.
SMILES,TDP1 inh,Giardia killer,DT40 TDP1 CPT,DT40 TDP1 no CPT,IL1B secr inh,ELG1 DNA repair
O=C(C1=C[C@@H](c2csc3ccccc23)C[C@@H](OCc2ccc(CO)cc2)O1)N1CCN(Cc2ccccc2)CC1,3.8%,-15.6,?,?,-59.6*,?
CCCc1cc(C(=O)Nc2cc(OC)ccc2OC)cs1,-1.8%,8.4,-10.6%,-14.4%,19.2,0.0%
CC(/C=C/c1ccc2c(c1)OCO2)=N/NC(=O)c1ccc(C)nc1,-2.7%,1.0,?,23.1µM*,i,-29.7%
CCOC(=O)CNc1c(-c2ccc(Cl)cc2)nc2cnccn12,-8.7%,-3.2,6.5%,-4.9%,15.5,5.6%
CC(=O)c1ccc(N2C(=O)N(Cc3ccccc3C#N)c3ccccc3S2(=O)=O)cc1,9.3%,·,16.4µM*,?,·,·
COc1ccc(C(CC(=O)Nc2ccccc2OC)n2cccc2)cc1 (centres undefined),1.1%,8.6,16.4µM*,10.3µM*,-4.1,?
COc1ccc(-c2[nH]c(-c3ccccc3)nc2SCC(=O)Nc2ccc3c(c2)OCCO3)cc1,10.0%,·,13µM*,16.4µM*,·,·
N/C(=N\OC(=O)COc1ccc2ccccc2c1)c1ccncc1,0.0%,7.9,20.6µM*,?,-15.2,5.9%
COc1ccc(NS(=O)(=O)c2cc([N+](=O)[O-])ccc2NN=Cc2ccccc2OCC(=O)O)cc1,1.6%,22.2,3.8%,1.8%,13.6,25.9%
COc1ccc(Cn2ccc3nc(C)c(C(=O)NCc4ccc(C)cc4)cc3c2=O)cc1,4.5%,·,25.9µM*,?,·,·
COc1ccc(S(=O)(=O)NCCc2sc(-c3ccccc3)nc2C)cc1F,5.5%,·,·,·,·,·
Cc1cc(C)c(NC(=O)CCCN2C(=O)COc3ccc(C)cc32)c(C)c1,7.6%,·,?,16.4µM*,·,·
Cc1ccc(NC(=O)CSc2nc3nccnc3c(=O)n2CCc2c[nH]c3ccccc23)c(C)c1,1.3%,·,11.6µM*,11.6µM*,·,·
COc1ccccc1-c1ccccc1C1=CC(=O)CC(C)(C)C1=O,·,·,-4.7%,-26.6%,2.6,·
CC1Oc2cc3oc4c(O)c5c(cc4c(=O)c3c(O)c2C1(C)C)C=CC(C)(C)O5 (centres undefined),·,13.2,?,20.6µM*,7.1,·
Cc1ccc(N2N=C(c3ccc(F)cc3)CC2c2ccco2)cc1 (centres undefined),·,0.6,18.4µM*,?,8.9,15.2%
CS(=O)(=O)c1ncc(Cl)c(C(=O)Nc2ccc3ccccc3c2)n1,-3.6%,-16.4,1.03µM*,0.651µM*,-99.1*,?
CN1CCN(c2ccc(Cl)cc2NC(=O)c2ccc(S(=O)(=O)N3CCCCCC3)cc2)CC1,3.1%,8.3,?,16.4µM*,0.0,8.3%
COc1cccc(-c2c(-c3cc(OC)cc(OC)c3)n(C)c3ccc(-c4ccc5cc[nH]c5c4)cc23)c1,4.1%,8.3,18.4µM*,?,0.5,26.9%
Cc1ccc(C(=O)Nc2ccccn2)cc1S(=O)(=O)N1CCOCC1,-0.7%,19.1,0.8%,6.4%,7.3,15.1%
CCOc1cc(CNC(=O)c2ccc(NC(=O)c3nsc4ccccc34)cc2)ccc1OC,5.4%,·,?,?,·,·
CCOc1ccc(N2CC(c3nc4ccccc4n3Cc3ccccc3F)CC2=O)cc1 (centres undefined),3.7%,·,?,?,·,·
COc1cc(C(=O)N(C)CCOc2ccc(C)cc2)ccc1OC1CCN(C(C)=O)CC1,3.3%,-21.6,5.6%,-24.6%,18.3,-2.9%
COc1ccccc1-c1cc(C(=O)NCCc2ccccc2)no1,-1.8%,11.8,13µM*,14.6µM*,14.1,?
O=C(Nc1ccc(C(=O)N2CCC(O)(c3ccc(Cl)c(C(F)(F)F)c3)CC2)cc1)c1ccc(Br)o1,-0.2%,16.3,?,18.4µM*,-61.4*,?
SMILES,TDP1 inh,Giardia killer,DT40 TDP1 CPT,DT40 TDP1 no CPT,IL1B secr inh,ELG1 DNA repair
COC(=O)[C@]12CCCCC=C1N(Cc1cccc3ccccc13)C(=O)[C@H](CC(=O)N1CCCCC1)C2,·,·,?,23.1µM*,15.5,·
Cc1ccsc1/C=N/NC(=O)Cn1cnc2ccccc21,2.3%,5.6,-1.6%,-18.5%,6.3,-0.4%
O=C(O)CSc1nc2c(cnn2-c2ccccc2)c(=O)n1-c1ccc(Br)cc1,5.1%,-0.8,0.8%,-18.0%,26.9,-7.8%
CCOC(=O)C1CCCN(C(=O)c2ccc3c(c2)N(Cc2cccc(Cl)c2)C(=O)c2ccccc2S3(=O)=O)C1 (centres undefined),6.6%,·,?,?,·,·
Cc1cc(C)c(C#N)c(SCC(=O)NC(C)(C)C)n1,-2.6%,4.8,11.4%,-1.9%,0.8,?
CCOC(=O)C1=C(C)NC(C)=C(C(=O)OCC)C1C(=O)OCC(=O)NCCc1ccccc1,0.8%,12.2,?,25.9µM*,-55.2*,23.1µM*
O=C(NCCc1nc2ccccc2n1CCOc1ccc(Cl)cc1)C1CCCCC1,2.5%,-7.2,·,·,·,·
O=C(N/N=C/c1cccc(O)c1)c1ccc(COc2cccc3cccnc23)cc1,2.7%,-18.9,-29.9%,?,-5.4,19.4%
COc1ccc(CC(N)c2csc(Nc3cc(NCCCO)ncn3)n2)cc1 (centres undefined),·,·,?,?,-56.8*,·
CN(C)S(=O)(=O)N(CC(=O)Nc1ccc(S(=O)(=O)N2CCCC2)cc1)c1ccccc1,2.6%,7.2,-28.4%,?,-12.0,-14.5%
O=C(Cn1c(-c2cccs2)cc2cc(Cl)ccc21)N1CCCCC1,3.7%,·,?,?,·,·
Cc1occc1-c1nnc(SCC(=O)Nc2ccc(F)cc2)n1Cc1ccccc1,4.2%,4.6,?,?,-80.0*,?
Cc1ccc(Cn2nc(C)c(C(=O)NCC(c3cccs3)N3CCOCC3)c2Cl)cc1 (centres undefined),·,-6.7,20.6µM*,23.1µM*,8.4,5.62µM*
Cc1coc2c(C)c3oc(=O)c(CC(=O)N[C@@H](CC(C)C)C(=O)O)c(C)c3cc12,·,-9.6,6.7%,3.3%,0.0,11.5%
CCCOC1CCCN(C(=O)c2cc(COc3ccc(-n4cncn4)cc3)on2)C1 (centres undefined),2.4%,-16.1,?,?,12.7,?
Cc1ccc(OCC(=O)N/N=C\c2ccncc2)c(C)c1,0.0%,9.3,-14.0%,?,-3.6,-2.7%
